These results are taken from PubChem BioAssay AID1508608 (The Scripps Research Institute Molecular Screening Center, 2020).

Hit rate of the full screen: of about 2,300 compounds, about 20 (0.9%) were called active.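 Rule for the calls: active = mean activation across replicates above 26.72%, the hit cutoff set for this confirmation screen; inactive = the rest.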 The entries come from a sample that favours actives as a whole.

Sequence of G-protein coupled receptor 151 (Homo sapiens) (Q8TDV0 whole entry, looked up): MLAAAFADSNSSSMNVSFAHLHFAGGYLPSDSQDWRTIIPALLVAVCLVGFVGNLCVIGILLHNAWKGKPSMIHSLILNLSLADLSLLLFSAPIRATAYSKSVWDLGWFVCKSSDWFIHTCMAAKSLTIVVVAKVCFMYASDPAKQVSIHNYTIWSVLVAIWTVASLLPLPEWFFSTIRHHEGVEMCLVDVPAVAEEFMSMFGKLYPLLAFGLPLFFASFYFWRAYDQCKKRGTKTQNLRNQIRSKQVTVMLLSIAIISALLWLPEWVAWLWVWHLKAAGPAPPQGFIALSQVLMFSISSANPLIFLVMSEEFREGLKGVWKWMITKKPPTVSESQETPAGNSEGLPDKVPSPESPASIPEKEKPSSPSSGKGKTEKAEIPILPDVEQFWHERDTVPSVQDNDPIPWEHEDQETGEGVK

This experiment has as its target G-protein coupled receptor 151 (Homo sapiens) (UniProt Q8TDV0). As to the kind of experiment: GPR151 activators, triplicate retest, confirmation, cell-based, PathHunter beta-arrestin, luminescence, set 2 (AID 1508608).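 Note: 0% = plate median of compound wells and 100% = EA reagent high control.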 To be noted: GPR151 PathHunter beta-arrestin cells, 90 min, at 11.2 µM, active compounds read high; 100% = signal from added EA reagent unless noted.
`CCn1c(/C=C/C=C2\N(C)c3ccccc3C2(C)C)[n+](Cc2ccccc2)c2ccccc21`: the activation is 35.2% (active).
For the compound `CC[n+]1c(/C=C/C=C2\N(C)c3ccccc3C2(C)C)n(-c2ccccc2)c2ccc(C)cc21`, the activation was 19.5% (inactive).
Consider `O=C(Nc1ccc(Cl)cc1C(=O)c1ccccc1)c1cc([N+](=O)[O-])ccc1Cl`, for which the activation was -4.58% (inactive).
Regarding `CCOC(=O)c1nc2ccccc2c(=O)n1-c1ccc(C)cc1Br`, the activation was -0.06% (inactive).
In the case of `C[C@H]1CC[C@@H]2[C@@H](C)[C@H]3[C@H](CC4[C@@H]5CC=C6CC(O[C@@H]7O[C@H](CO)C(O[C@@H]8O[C@@H](C)[C@H](O)[C@@H](O)[C@H]8O)[C@H](O)[C@H]7O[C@@H]7O[C@@H](C)[C@H](O)[C@@H](O)[C@H]7O)CC[C@]6(C)[C@H]5CC[C@@]43C)N2C1` (stereo not given in full), the activation is 81.8% (active).
Under `C[C@@H]1O[C@@H](O[C@H]2C[C@@H](O)[C@]3(CO)[C@H]4[C@H](O)C[C@]5(C)[C@@H](C6=CC(=O)OC6)CC[C@]5(O)[C@@H]4CC[C@]3(O)C2)[C@H](O)[C@H](O)[C@H]1O` stands 13.4% [setting not given] (inactive).
Take `CCCCn1c(C)c(C(=O)OCC)c2cc(OC(=O)CCC)c3ccccc3c21`: the activation is 1.16% (inactive).
In the case of `COCCOC(=O)C1=C(C)OC(N)=C(C#N)C12C(=O)N(CC(=O)OC)c1ccccc12` (stereo not given), the activation was -4.79% (inactive).
Under `CCCCOc1ccc(C(=O)Nc2ccc(Cl)cc2C(=O)c2ccccc2)cc1` stands -0.96% (inactive); under `CC[n+]1c(/C=C/C=C2\N(C)c3ccccc3C2(C)C)n(-c2ccccc2)c2cc(Cl)ccc21`, 13.7% (inactive).
